# Experimental data published in the supplement of paper PMC6555819.
# What was measured:
# Assay in all cases: PBM binding z-score (relative to random genomic background probes); higher = stronger binding; sequences stand for … in GC…GCGATTGACAGCGTAGAATGAAGG
# [1] = test system: RARb homodimer (NR concentration 270 nM)
# How it was run: (§1)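 Random background probes are the reference for binding z-scores. These scores derive from regression-normalized fluorescence on custom Agilent 4×180K protein-binding microarrays incubated 1 h with ligand-free nuclear receptor dimers. Binding was detected with antibodies against each partner (one per run).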
# [2] = test system: RARg:RXRa (NR concentration 270 nM, RXRa partner concentration 90 nM)
# How it was run: as §1
# [3] = test system: RARg homodimer (NR concentration 270 nM)
# How it was run: as §1
# [4] = test system: RXRa DBDmut IVT, anti-RXR (DBD mutation: RXRa K156A/R161A, NR concentration 90 nM)
# How it was run: as §1
# [5] = test system: RXRa homodimer (NR concentration 180 nM)
# How it was run: as §1
# [6] = test system: THRa:RXRa (NR concentration 90 nM, RXRa partner concentration 90 nM)
# How it was run: as §1
# [7] = test system: THRa homodimer (NR concentration 90 nM)
# How it was run: as §1
# [8] = test system: VDR homodimer (NR concentration 270 nM)
# How it was run: as §1
Sequence,PBM binding z-score [1],PBM binding z-score [2],PBM binding z-score [3],PBM binding z-score [4],PBM binding z-score [5],PBM binding z-score [6],PBM binding z-score [7],PBM binding z-score [8]
CCAACTGGGCCATTCAGAGGTCATTGATCATATG,3.76,4.28,2.94,1.22,3.98,3.12,1.3,3.31
GATACAGGGTCTAGGCCAGAGTACGCGTATTGAT,-0.143,0.0579,0.175,-0.382,-0.304,-0.508,-0.824,0.154
CGAACTTGGTCATTGACAGGACAGTGAATAGTAA,0.601,1.04,0.884,0.43,0.621,0.513,-0.107,0.11
ACTTACGGGTCGACGAGGTTATAGCACGCGTATA,1.57,2.39,1.72,1.2,2.93,3.05,0.75,2.03
GCGACGGGGGCATCAGCAGGTTACCATAACTTAA,2.43,5.01,2.7,3.03,3.26,3.25,1.61,1.88
TCTTGTAGATCAATAGGAGGTTAAGAAAGATCGA,0.457,0.595,0.446,1.01,0.992,0.723,-0.311,-0.266
ACTAGCAGGCCAAGTTTGGGTCACTAAAACAAAG,2.17,2.1,1.53,-0.281,0.88,2.52,0.917,0.383
ACAGACAGGCGATGAAGGTAACTCAGGCTATCAT,-0.109,-0.163,0.174,-0.246,-0.0483,0.512,-0.0858,-0.339
GCTAGCTGGTCAGTAAAAGGTCACACACCGGTCG,4.99,5.88,4.93,0.376,5.62,3.34,1.36,1.37
ATCTCTAGGTAACCAAGTACAGTGAATGCCGAAC,0.221,0.424,0.577,0.152,0.115,0.827,0.385,0.365
CCGACAGGGGCAGAAAGGTTACCATACCATCCGG,2.48,1.84,1.71,-0.361,1.99,1.14,-0.126,0.344
ATGGAAAGGTCGAAGGTGAGTATACCCACCCGAA,2.68,4.21,3.87,0.318,4.97,2.3,0.00488,0.714
ATATGTAGGTTATCGGGTAATTCAGTTTGCGCAT,0.9,0.94,0.821,0.617,1.05,1.29,1.26,1.3
ACTATCAGGCCAAGTTTGGGTCACTCAAACAAAG,2.56,2.71,2.11,0.348,0.935,2.93,1.81,0.829
ATCTCTAGGTAACCAGTTCAGTGAAAGAGAGGAC,1.05,0.822,0.768,0.358,0.791,1.35,1.18,1.35
GGAACGAAGGCAAGTTGATAGCAGAGTTTGATGG,-0.711,-0.376,-0.138,0.098,-0.667,-0.824,-1.3,-0.0459
CAACCTAGGTCAAGAGGTCAAAGTCCGCTTCCCG,5.47,8.21,7.78,3.12,8.82,4.18,2.41,4.38
ATCTCTAGGTAACCAATTTCAGTGAATGCCGAAC,0.515,0.324,0.586,0.556,0.198,0.887,0.984,0.312
TAGCCGAGGTCATTGGGCCAGTATAGTACGCATC,3.98,5.93,5.86,4.42,6.61,4.01,2.77,5.01
TATACAGAGTCAAAGGCCAGAGTACGAATGTCGA,0.843,0.902,1.01,-0.862,1.03,-0.0396,-0.776,0.0199
GCTGCCAGGTCAACTGATGGTCAGCTAAAGCTCG,3.58,5.49,5.38,1.94,3.81,3.68,2.18,0.679
CGAGACAGGTGAAAGGTAACTCAGTCTGGTACGC,0.817,1.2,0.702,-0.262,2.11,0.861,-0.303,-0.342
